Measurements published in PubChem BioAssay (Tox21).
Results filed as inconclusive are left out. The source made the active and inactive calls. Unless noted, calls follow the shape of the dose curve; as a rule, active = well fitted curve in the direction sought with a large enough effect in the repeat runs; inconclusive = weak or mixed curves; inactive = no such curve, though single readings can be large; an effect the other way counts as inactive or inconclusive. Non-standard residues stand in square brackets, D forms with d. Residues, ends and D or L forms follow the SMILES beside them. *: point of attachment. Sta = CC(C)C[C@H](N)[C@@H](O)CC(=O)O; Isovaleryl = CC(C)CC(=O)*

Columns and labels:
[1] = qHTS assay to identify small molecule antagonists of the glucocorticoid receptor (GR) signaling pathway - cell viability counter screen (AID 720693); also: nearly all actives have a fitted effect of over 55% in size
[2] = qHTS assay for identifying genotoxic compounds that show differential cytotoxicity against isogenic chicken DT40 cell lines with known DNA damage response pathways - wild type cell line (AID 743012); also: nearly all actives have a fitted effect of over 60% in size
How it was run: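 Using parental DT40 (300 cells/well), compounds delivered in DMSO incubate 40 h at 37 C/5% CO2. CellTiter-Glo reagent then stands 30 min at room temperature, and luminescence gives cell viability.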

[3] = qHTS assay for identifying genotoxic compounds that show differential cytotoxicity against isogenic chicken DT40 cell lines with known DNA damage response pathways - Rad54/Ku70 mutant cell line (AID 743015); also: nearly all actives have a fitted effect of over 60% in size
[4] = qHTS assay to identify small molecule antagonists of the androgen receptor (AR) signaling pathway - cell viability counter screen (AID 743033; also: nearly all actives have a fitted effect of over 45% in size)
[5] = qHTS assay to identify small molecule antagonists of the androgen receptor (AR) signaling pathway using the MDA cell line - cell viability counter screen (AID 743041; also: nearly all actives have a fitted effect of over 45% in size)
How it was run: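 Cells were plated at 3,000 per well and left 5 h. Compounds in DMSO were then pinned in, followed by R1881. After 16 h at 37C, CellTiter-Fluor fluorescence gave viability.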

[6] = qHTS assay to identify small molecule antagonists of the thyroid receptor (TR) signaling pathway - cell viability counter screen (AID 743064); also: nearly all actives have a fitted effect of over 50% in size
How it was run: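 In-well cytotoxicity read by CellTiter-Fluor (30 min, 37 C) following 23.5 h exposure of GH3 cells bearing a TRE-luciferase sensor. Compounds were added alongside 1 nM (final) T3 to drive TR transactivation.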

[7] = qHTS assay to identify small molecule antagonists of the thyroid receptor (TR) signaling pathway (AID 743065); also: series mostly up to about 70 µM; nearly all actives have a fitted effect of over 55% in size
How it was run: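 Antagonism measured as loss of luciferase signal in GH3 cells stably carrying a TRE-luciferase reporter, co-treated with compound and T3 (1 nM final) for 23.5 h at 37 C. Viability was read in the same well by CellTiter-Fluor.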

[8] = tested on: thyroid hormone receptor (rat, GH3 cells); experiment: qHTS assay to identify small molecule agonists of the thyroid receptor (TR) signaling pathway (AID 743066; calls by dose curve)
[9] = qHTS assay to identify small molecule antagonists of the estrogen receptor alpha (ER-alpha) signaling pathway - cell viability counter screen (AID 743074; calls by dose curve;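 also: HEK293 cells carrying ER-alpha-UAS-bla reporter stimulated with 17beta-estradiol; nearly all actives have a fitted effect of over 45% in size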)
[10] = qHTS assay to identify small molecule antagonists of the estrogen receptor alpha (ER-alpha) signaling pathway using the BG1 cell line - cell viability counter screen (AID 743081);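 also: compound given together with 17beta-estradiol as the ER stimulus; series mostly up to about 70 µM; nearly all actives have a fitted effect of over 45% in size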
[11] = target: Aromatase (Homo sapiens) (UniProt P11511); experiment: qHTS assay to identify aromatase inhibitors (AID 743083); also: series mostly up to about 70 µM; nearly all actives have a fitted effect of over 55% in size
Aromatase (Homo sapiens), sequence (P11511 whole entry, looked up): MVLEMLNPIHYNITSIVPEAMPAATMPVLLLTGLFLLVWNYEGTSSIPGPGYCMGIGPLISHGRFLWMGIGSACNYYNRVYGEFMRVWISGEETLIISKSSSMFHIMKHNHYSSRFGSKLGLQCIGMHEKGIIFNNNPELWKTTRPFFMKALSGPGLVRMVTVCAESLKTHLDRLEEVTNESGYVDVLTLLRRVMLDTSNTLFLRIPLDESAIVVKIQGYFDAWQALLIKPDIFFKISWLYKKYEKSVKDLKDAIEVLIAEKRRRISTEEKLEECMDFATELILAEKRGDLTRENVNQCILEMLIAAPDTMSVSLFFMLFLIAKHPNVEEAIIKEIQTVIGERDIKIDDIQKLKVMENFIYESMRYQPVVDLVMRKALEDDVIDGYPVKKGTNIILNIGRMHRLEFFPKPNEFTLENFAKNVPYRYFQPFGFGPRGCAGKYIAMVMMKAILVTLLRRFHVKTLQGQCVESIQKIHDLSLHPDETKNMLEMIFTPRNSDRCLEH

[12] = qHTS assay for identifying genotoxic compounds that show differential cytotoxicity against isogenic chicken DT40 cell lines with known DNA damage response pathways - Rev3 mutant cell line (AID 743014); also: nearly all actives have a fitted effect of over 55% in size
[13] = target: Estrogen receptor (Homo sapiens) (UniProt P03372); experiment: qHTS assay to identify small molecule antagonists of the estrogen receptor alpha (ER-alpha) signaling pathway (AID 743069; active = well fitted curve in the direction sought with a large enough effect in the signal ratio in the repeat runs, not every such curve was filed as active; the % refers to the signal ratio)
Estrogen receptor (Homo sapiens), sequence (P03372 whole entry, looked up): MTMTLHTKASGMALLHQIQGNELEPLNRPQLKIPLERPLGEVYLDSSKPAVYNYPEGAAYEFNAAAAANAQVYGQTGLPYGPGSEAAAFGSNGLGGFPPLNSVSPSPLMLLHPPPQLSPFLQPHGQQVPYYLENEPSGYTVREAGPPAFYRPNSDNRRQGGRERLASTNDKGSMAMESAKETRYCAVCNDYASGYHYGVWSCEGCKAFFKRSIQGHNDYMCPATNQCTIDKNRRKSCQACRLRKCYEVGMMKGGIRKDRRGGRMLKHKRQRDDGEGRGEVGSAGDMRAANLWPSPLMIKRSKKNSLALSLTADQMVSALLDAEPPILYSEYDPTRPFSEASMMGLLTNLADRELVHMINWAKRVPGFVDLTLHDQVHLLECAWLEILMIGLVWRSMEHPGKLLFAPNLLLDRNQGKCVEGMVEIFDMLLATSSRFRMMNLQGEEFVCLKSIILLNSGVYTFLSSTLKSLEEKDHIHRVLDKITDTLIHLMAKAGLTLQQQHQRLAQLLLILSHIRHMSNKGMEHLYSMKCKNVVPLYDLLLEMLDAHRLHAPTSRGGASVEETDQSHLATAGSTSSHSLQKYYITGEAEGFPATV
How it was run: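 ER-alpha-UAS-bla GripTite HEK293 line; 2% charcoal-stripped FBS overnight; plated, 4 hr 37C/5% CO2; cpd in DMSO + 17beta-estradiol, 18 hr 37C; LiveBLAzer B/G FRET substrate 2 hr RT; fluorescence intensity.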

[14] = target: Estrogen receptor (Homo sapiens) (UniProt P03372); experiment: qHTS assay to identify small molecule agonists of the estrogen receptor alpha (ER-alpha) signaling pathway (AID 743075; calls by dose curve;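 also: HEK293 GripTite cells with ER-alpha and UAS-driven beta-lactamase reporter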)
[15] = target: Estrogen receptor (Homo sapiens) (UniProt P03372); experiment: qHTS assay to identify small molecule agonists of the estrogen receptor alpha (ER-alpha) signaling pathway using the BG1 cell line (AID 743079); also: nearly all actives have a fitted effect of over 20% in size; also: potency is read from the fitted curve at half-maximal effect
[16] = qHTS assay to identify small molecule antagonists of the estrogen receptor alpha (ER-alpha) signaling pathway using the BG1 cell line (AID 743080; calls by dose curve;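 also: BG1 cells stimulated with 17beta-estradiol alongside compound; series mostly up to about 70 µM; nearly all actives have a fitted effect of over 25% in size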)
How it was run: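 BG1-Luc-4E2 cells (endogenous full-length ER-alpha, stable 4×ERE-luciferase) were starved 5 days in phenol-red-free medium with 10% charcoal-stripped FBS, plated 24 h, then given compound plus 17beta-estradiol for 21.5 h at 37 C; ONE-Glo luminescence read after 30 min.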

[17] = target: Androgen receptor (Homo sapiens) (UniProt P10275); experiment: qHTS assay to identify small molecule antagonists of the androgen receptor (AR) signaling pathway (AID 743035; active = well fitted inhibition curve with a large enough effect in the signal ratio in the repeat runs, not every such curve was filed as active; the % refers to the signal ratio)
Androgen receptor (Homo sapiens), sequence (P10275 whole entry, looked up): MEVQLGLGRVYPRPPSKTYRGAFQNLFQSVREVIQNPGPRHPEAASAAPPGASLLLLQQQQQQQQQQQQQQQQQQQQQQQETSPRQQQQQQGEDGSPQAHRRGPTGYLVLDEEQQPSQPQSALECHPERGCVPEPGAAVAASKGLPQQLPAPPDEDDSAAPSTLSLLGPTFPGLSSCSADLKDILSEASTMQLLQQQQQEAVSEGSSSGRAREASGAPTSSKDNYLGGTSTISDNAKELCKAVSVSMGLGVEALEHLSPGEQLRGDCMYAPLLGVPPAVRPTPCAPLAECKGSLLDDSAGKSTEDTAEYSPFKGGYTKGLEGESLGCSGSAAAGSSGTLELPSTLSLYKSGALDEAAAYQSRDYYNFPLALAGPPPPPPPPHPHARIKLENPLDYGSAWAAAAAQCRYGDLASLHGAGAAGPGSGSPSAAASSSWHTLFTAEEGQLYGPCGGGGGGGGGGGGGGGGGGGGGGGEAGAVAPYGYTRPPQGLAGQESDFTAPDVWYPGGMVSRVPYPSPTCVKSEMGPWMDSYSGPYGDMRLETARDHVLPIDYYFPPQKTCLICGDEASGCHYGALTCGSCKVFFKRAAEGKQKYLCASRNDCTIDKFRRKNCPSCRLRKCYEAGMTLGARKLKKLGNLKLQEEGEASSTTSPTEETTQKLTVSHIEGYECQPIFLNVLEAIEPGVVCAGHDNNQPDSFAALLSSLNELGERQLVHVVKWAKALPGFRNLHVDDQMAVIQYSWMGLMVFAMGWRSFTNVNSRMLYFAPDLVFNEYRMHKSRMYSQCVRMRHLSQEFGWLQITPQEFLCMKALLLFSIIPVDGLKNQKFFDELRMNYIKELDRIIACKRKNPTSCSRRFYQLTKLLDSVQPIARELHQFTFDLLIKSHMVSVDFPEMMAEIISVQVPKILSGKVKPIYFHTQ
How it was run: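 Using qHTS, AR-UAS-bla GripTite HEK293 cells received compound, then R1881, and were cultured 16 h at 37C/5% CO2 before a 2 h room-temperature LiveBLAzer B/G FRET substrate step and fluorescence measurement.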

[18] = target: Androgen receptor (Homo sapiens) (UniProt P10275); experiment: qHTS assay to identify small molecule agonists of the androgen receptor (AR) signaling pathway (AID 743036; active = well fitted activation curve with a large enough effect in the signal ratio in the repeat runs, with a control signal flat, not every such curve was filed as active; the % refers to the signal ratio)
How it was run: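 Activation was read as beta-lactamase FRET signal from LiveBLAzer B/G substrate, added for 2 h at room temperature. Before that, GeneBLAzer AR-UAS-bla GripTite (HEK293) cells had 16 h compound exposure at 37C.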

[19] = target: Androgen receptor (Homo sapiens) (UniProt P10275); experiment: qHTS assay to identify small molecule agonists of the androgen receptor (AR) signaling pathway using the MDA cell line (AID 743040; also: nearly all actives have a fitted effect of over 20% in size)
How it was run: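 Cells plated, 5 h at 37C/0% CO2; compound or DMSO pinned; 16 h at 37C; ONE-Glo added; luminescence measured after 30 min at room temperature. Reporter line: MDA-kb2 with MMTV-luciferase responsive to AR and GR.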

[20] = target: Androgen receptor (Homo sapiens) (UniProt P10275); experiment: qHTS assay to identify small molecule antagonists of the androgen receptor (AR) signaling pathway using the MDA cell line (AID 743042; also: nearly all actives have a fitted effect of over 55% in size)
How it was run: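 Antagonist mode: compounds plus R1881 agonist added to MDA-kb2 AR-luc cells, incubated 16 h at 37C. Luciferase reporter luminescence quantified, with multiplexed CellTiter-Fluor readout for cell viability.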
% is scaled to controls: 0 for no effect and ±100 for the full control effect.

CC(C)(Sc1cc(C(C)(C)C)c(O)c(C(C)(C)C)c1)Sc1cc(C(C)(C)C)c(O)c(C(C)(C)C)c1
inactive: outcome [1] | Potency [2] | Potency [3] | outcome [4] | outcome [5] | Potency [6] | Potency [7] | Potency [8] | Potency [9] | outcome [10] | Potency [11]

N=C(N)S(=O)O
inactive: outcome [1] | Potency [12] | Potency [3] | outcome [4] | outcome [5] | Potency [6] | Potency [7] | Potency [8] | outcome [13] | Potency [9] | Potency [14] | Potency [15] | Potency [16] | outcome [10] | Potency [11]

CC(C)(O)c1ccc(C(C)(C)O)cc1
inactive: outcome [1] | Potency [2] | outcome [4] | outcome [5] | Potency [7] | Potency [8] | outcome [13] | Potency [9] | Potency [14] | Potency [15] | Potency [16] | outcome [10] | Potency [11]

CN1CCN(C(=O)C2CCCCC2)CC1
inactive: outcome [1] | Potency [2] | Potency [3] | outcome [4] | outcome [5] | Potency [7] | Potency [8] | outcome [13] | Potency [9] | Potency [14] | Potency [15] | Potency [16] | outcome [10] | Potency [11]

CCC(C)(C)C
inactive: outcome [1] | Potency [2] | Potency [3] | outcome [4] | outcome [5] | Potency [7] | Potency [8] | outcome [13] | Potency [9] | Potency [14] | Potency [15] | Potency [16] | outcome [10] | Potency [11]

CNCCc1ccccn1
inactive: outcome [1] | Potency [2] | Potency [3] | outcome [4] | outcome [5] | Potency [6] | Potency [7] | Potency [8] | Potency [9] | outcome [10] | Potency [11]

CC(C)(C)C(=O)NCCCC(=O)O
inactive: outcome [1] | Potency [2] | outcome [4] | outcome [5] | Potency [6] | Potency [7] | Potency [8] | outcome [13] | Potency [9] | Potency [14] | Potency [15] | Potency [16] | outcome [10] | Potency [11]

COC(=O)c1ccc(C(=O)O)cc1
inactive: outcome [1] | Potency [2] | Potency [3] | outcome [4] | outcome [5] | Potency [6] | Potency [7] | Potency [8] | outcome [13] | Potency [9] | Potency [14] | Potency [15] | outcome [10] | Potency [11]

C/C(=N\O)c1ccc(OCC(=O)N2CCCCC2)cc1
active: Potency [15] 4.22 µM
inactive: outcome [1] | Potency [12] | Potency [3] | outcome [4] | outcome [17] | outcome [18] | outcome [19] | outcome [5] | outcome [20] | Potency [7] | Potency [8] | outcome [13] | Potency [14] | outcome [10] | Potency [11]

C=CCN1CCc2nc(N)sc2CC1
inactive: outcome [1] | Potency [12] | Potency [3] | outcome [4] | outcome [17] | outcome [18] | outcome [19] | outcome [5] | outcome [20] | Potency [7] | Potency [8] | Potency [9] | outcome [10] | Potency [11]

Nc1ccc(C(=O)NCC(=O)O)cc1
inactive: outcome [1] | Potency [2] | outcome [4] | outcome [5] | Potency [6] | Potency [7] | Potency [8] | outcome [13] | Potency [9] | Potency [14] | Potency [15] | Potency [16] | outcome [10] | Potency [11]

CCCCCCCCCCCCCCCCN(C)C
inactive: viability change, negative = cytotoxic [1] 9.67% [at 7.04 µM] | activity change, negative = cytotoxicity [2] 9.27% [at 8.52 µM] | activity change, negative = cytotoxicity [4] -5.02% [at 7.04 µM] | activity change, negative = inhibition [17] -9.68% [at 7.04 µM] | activation [18] -6% [at 6.9 µM] | activity change [19] 0.294% [at 8.47 µM] | viability change, negative = cytotoxic [5] -2.54% [at 8.47 µM] | activity change, negative = inhibition [20] 19.6% [at 8.47 µM] | activity, negative = inhibition [7] 0.216% [at 8.44 µM] | activation [8] 0.259% [at 8.08 µM] | activity, negative = inhibition [13] -6.54% [at 6.71 µM] | activity, negative = cytotoxicity [9] -9.33% [at 6.72 µM] | activation [14] -5.38% [at 6.71 µM] | activation [15] -2.47% [at 8.47 µM] | activity change, negative = cytotoxicity [10] -2.87% [at 8.47 µM] | activity, negative = inhibition [11] 3.06% [at 8.47 µM]

O=C[C@@H](O)[C@H](O)[C@H](O)CO
inactive: outcome [1] | Potency [12] | Potency [3] | outcome [4] | outcome [17] | outcome [18] | outcome [19] | outcome [20] | Potency [6] | Potency [7] | Potency [8] | Potency [9] | outcome [10] | Potency [11]

CCOc1ccccc1OCCN[C@H](C)Cc1ccc(OC)c(S(N)(=O)=O)c1
inactive: outcome [1] | Potency [2] | Potency [3] | outcome [4] | outcome [5] | Potency [6] | Potency [7] | Potency [8] | Potency [9] | outcome [10] | Potency [11]

OCCC(F)(F)C(F)(F)C(F)(F)C(F)(F)C(F)(F)C(F)(F)F
inactive: outcome [1] | Potency [2] | Potency [3] | outcome [4] | outcome [5] | Potency [7] | Potency [8] | Potency [9] | Potency [14] | Potency [15] | outcome [10] | Potency [11]

BrCCOc1ccccc1
inactive: outcome [1] | Potency [2] | Potency [3] | outcome [4] | outcome [5] | Potency [6] | outcome [13] | Potency [9] | Potency [14] | Potency [15] | Potency [16] | outcome [10] | Potency [11]

CC(C)CC(=O)N[C@H](C(=O)N[C@H](C(=O)N[C@@H](CC(C)C)[C@@H](O)CC(=O)N[C@@H](C)C(=O)N[C@@H](CC(C)C)[C@@H](O)CC(=O)O)C(C)C)C(C)C (Isovaleryl-VV[Sta]A[Sta]-OH)
inactive: outcome [1] | Potency [2] | Potency [3] | outcome [4] | outcome [5] | Potency [6] | Potency [7] | Potency [8] | Potency [9] | outcome [10] | Potency [11]

O=C(O)P(=O)(O)O
inactive: outcome [1] | Potency [2] | Potency [3] | outcome [4] | outcome [5] | Potency [6] | Potency [7] | Potency [8] | Potency [9] | outcome [10] | Potency [11]

COc1cc2nc(N3CCN(C(=O)C4CCCO4)CC3)nc(N)c2cc1OC (stereo unspecified)
inactive: outcome [1] | Potency [12] | outcome [4] | outcome [5] | Potency [7] | Potency [8] | outcome [13] | Potency [9] | Potency [14] | Potency [15] | Potency [16] | outcome [10] | Potency [11]
